Assay outcomes: PubChem, National Center for Advancing Translational Sciences (NCATS)
The entries come from a sample that favours hits as a whole.
VDR inh = blocks the human vitamin D receptor; P11473; VDR-SRC2-3 peptide fluorescence polarization, 2 h; Potency, µM, inactives show max response, negative = inhibition, actives largely listed as inhibitors; 400,000 tested, 0.93% active; AID 504847; further: on the % scale 0 is the no-effect control and ±100 the full control effect
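Signal is fluorescence polarization, reporting how far test compounds block the interaction of VDR with the SRC2-3 coregulator peptide after a 2 h room-temperature incubation.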
GRP78 ERSR act = inducers of ER stress response in human glioma cells | 420,000 tested, 0.02% active | U87-MG GRP78 promoter luciferase reporter, 16 h | Potency, µM, inactives show top-dose activation, hits mostly activators; further: series mostly up to about 76 µM; % of control where 0% means no effect; nearly all actives have a fitted effect of over 35% in size
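Stably transfected U87-MG human glioma cells carrying a GRP78-based luminescent sensor were seeded at 1000 cells/well, pin-dosed with compounds and incubated 16 h. Luciferase reagent was then added, and end-point luminescence was read after 10 min at room temperature.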
G9a inh = blocks human histone lysine methyltransferase G9a; Q96KQ7; G9a H3K9 monomethylation, AlphaScreen, 2 h; Potency, µM (series often up to 102 µM), without a hit: at the highest dose activity, negative = inhibition, hits mostly inhibitors; 350,000 tested, 8.8% active; further: on the % scale 0 is the no-effect control and ±100 the full control effect; nearly all actives have a fitted effect of over 75% in size
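G9a (20 nM) was preincubated 15 min with compound, then reacted 2 h at room temperature with 500 nM biotin-H3K9 peptide and 20 µM SAM. Monomethyl-H3K9 detected by AlphaScreen using anti-H3K9me1 antibody.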
Sfp inh = blocks B. subtilis Sfp PPTase activity. Q9F4F7. Biochemical Sfp PPTase activity, qHTS. Potency, µM, for the others: largest response in the series, negative = inhibition, most hits filed as inhibitors. 310,000 tested, 3.5% active. AID 1490;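 further: the enzyme is Sfp with the accession as filed and its product quenches rhodamine fluorescence; 0% = enzyme reaction without inhibitor and -100% = no enzyme wells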
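Sfp 15 nM + cpd, 15 min RT; start w/ rhodamine-CoA 5 uM, BHQ-2-YbbR 12.5 uM (final); 50 mM Hepes pH 7.6, 10 mM MgCl2, 0.01% NP-40, 0.01% BSA; read 525/598 nm at 0 and 30 min.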
ALOX12 inh = inhibitors of human 12S-lipoxygenase ALOX12. P18054. purified 12hLO, xylenol orange hydroperoxide absorbance. Potency, µM (series often up to 108 µM), without a hit: top-dose activity change, negative = inhibition, actives largely listed as inhibitors. 580,000 tested, 1.1% active; further: on the % scale 0 is the no-effect control and ±100 the full control effect
Target sequence (P18054 whole entry, looked up): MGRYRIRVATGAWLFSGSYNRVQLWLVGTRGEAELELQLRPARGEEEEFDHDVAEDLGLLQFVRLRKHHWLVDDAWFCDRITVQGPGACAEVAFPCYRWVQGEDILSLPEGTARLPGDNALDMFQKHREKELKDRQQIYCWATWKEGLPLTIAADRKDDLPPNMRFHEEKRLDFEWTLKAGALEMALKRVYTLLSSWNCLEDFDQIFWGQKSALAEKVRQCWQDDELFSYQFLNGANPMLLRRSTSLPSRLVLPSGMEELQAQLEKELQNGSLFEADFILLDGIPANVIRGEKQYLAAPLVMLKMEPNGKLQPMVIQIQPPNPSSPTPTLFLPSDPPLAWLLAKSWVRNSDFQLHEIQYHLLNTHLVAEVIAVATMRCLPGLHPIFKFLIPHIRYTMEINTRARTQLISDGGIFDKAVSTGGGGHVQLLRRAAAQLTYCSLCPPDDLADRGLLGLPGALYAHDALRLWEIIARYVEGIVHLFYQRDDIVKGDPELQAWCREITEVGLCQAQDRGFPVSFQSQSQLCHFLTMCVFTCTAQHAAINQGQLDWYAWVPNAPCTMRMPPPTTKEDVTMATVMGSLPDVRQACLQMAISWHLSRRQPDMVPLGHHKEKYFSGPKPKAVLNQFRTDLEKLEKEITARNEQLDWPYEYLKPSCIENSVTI
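Purified human 12hLO at 150 nM in 25 mM Hepes, 0.01% Triton X-100, pH 7.0, preincubated 15 min at room temperature with compound. Reaction started with 40 uM arachidonic acid, 30 min at room temperature. Hydroperoxide measured by Fe-xylenol orange, 573/405 nm absorbance ratio.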
* marks the source's active call; other numbers are inactive results; ? = inconclusive; nt = no result shown; ! = repeats disagree; [ ] = remark or other dose. The call rests on the fitted dose curve; in most records, active means well fitted curve in the direction sought with a large enough effect; inconclusive means small, poorly fitted or top-dose-only effect, or another doubt; inactive means no such curve, though single readings can be large; an effect the other way counts as inactive or inconclusive. Potency means the concentration at half of the fitted maximal effect.

SMILES	VDR inh	GRP78 ERSR act	G9a inh	Sfp inh	ALOX12 inh
S=c1nc(-c2csc3c2CCCC3)[nH][nH]1	?	-5%	16%[0.501 µM]	35µM*	?
CCOC(=O)N1CCN(C(=O)c2ccc3c(=O)n(-c4ccc(OC)cc4)c(=S)[nH]c3c2)CC1	13%	3%	-20%	-11%	65%
CCOC(=O)Cc1csc(NC(=S)NC(=O)c2ccc(C)cc2)n1	-4%	-14%	12%	-12%	-22%
CN(C)S(=O)(=O)c1cccc(NC(=O)c2cc(=O)[nH]c(=O)[nH]2)c1	6%	-6%	1.1µM*	?	11%
CC(=O)C1=C(C)N(Cc2ccc(Br)cc2)C(=S)NC1c1cccc(Br)c1 (configuration not stated)	nt	nt	nt	nt	32µM*
O=C(CCl)Nc1cc(SCC(O)CO)cc([N+](=O)[O-])c1 (configuration not stated)	-2%	-15%	50µM*	71µM*	?
CC[n+]1c(C)n(C)c2cc(S(=O)(=O)N(C)C)ccc21	9%	9%	nt	-4%	8%
O=C(NCC#Cc1ccccc1)N1CCCCCCC1	nt	nt	nt	nt	20%
COCCN(C(=O)CSc1nc(N)cc(=O)[nH]1)c1c(N)n(Cc2ccccc2)c(=O)[nH]c1=O	10%	-1%	50µM*	nt	?
O=C(c1cc2c(s1)CCC2)N1C(=O)c2ccccc2S1(=O)=O	2%	-2%	40µM*	-1%	?
Cc1ccc(S(=O)(=O)N(CC(=O)O)Cc2ccco2)cc1	0%	-5%	32µM*	6%	-23%
COc1ccc(C2=Nc3ccccc3N(C(=O)c3ccc4c(c3)OCO4)C2C(=O)Nc2c(C)cccc2C)cc1 (configuration not stated)	nt	nt	nt	nt	-60%
S=c1[nH]nc(-c2ccc(Cl)cc2Cl)n1-c1ccc2c(c1)OCCO2	-6%	4%	2.5µM*	45µM*	?
O=C(CC1SC(=O)N(c2ccccc2)C1=O)Nc1cccc2ccccc12 (configuration not stated)	45µM*	2%	?	20µM*	0%
Cc1oc(-c2ccc(F)cc2)cc1-c1nn2c(-c3ccoc3C)nnc2s1	?	-3%	?	40µM*	-35%
COc1ccccc1NC(=O)CN1CCN(CC(=O)Nc2ccc(S(N)(=O)=O)cc2)CC1	-8%	2%	45µM*	15%	4%
CCNc1cc(N2CCCC2)ccc1[N+](=O)[O-]	12%	-1%	-1%[59 µM]	-5%	16%
Cc1ccc(/C=N/Nc2ccnc3cc(Cl)ccc23)c(C)c1	-12%	-12%	?	45µM*	?
O=C(CSc1ncnc2c1oc1ccccc12)NCc1ccco1	-10%	-3%	14µM*	28µM*	-25%
COc1ccc(OC)c(Nc2nc3ccccc3nc2NS(=O)(=O)c2ccc(C)cc2)c1	nt	nt	nt	nt	14%
CCCSc1cc(N2CCN(C)CC2)nc(-c2ccc(OC)cc2)n1	13%	-8%	50µM*	-11%	-74%
NC(=S)N/N=C/c1ccc(-c2ccc(SC(F)F)cc2)o1	-21%	5%	nt	?	?
CCn1cc(CN2CC[C@H]3C(=O)NCCCCCCN(Cc4ccncc4)[C@@H]3C2)cn1	nt	nt	nt	nt	135%
CCOC(=O)c1ccc(Oc2coc3cc(OC(=O)c4cccs4)ccc3c2=O)cc1	nt	nt	nt	nt	21%
NC(=O)c1ccc(NC(=O)COC(=O)c2ccc(Cl)nc2)cc1	9%	-1%	7.9µM*	nt	1%
SMILES	VDR inh	GRP78 ERSR act	G9a inh	Sfp inh	ALOX12 inh
CCC(=O)Nc1nnc(SCC(=O)c2ccc3c(c2)Cc2ccccc2-3)s1	-5%	-4%	?	56µM*	-23%
Nc1cc(S(=O)(=O)O)cc([N+](=O)[O-])c1O	-9%	-6%	45µM*	79µM*	-4%
CC(C)[C@@H]1NC(=O)c2cc([N+](=O)[O-])cc(I)c2OCC[C@@H](C(N)=O)NC(=O)[C@H](CCC(=O)O)NC1=O	-8%	-5%	45µM*	34%	?
COc1cccc(-c2cc(=O)c3cc(NC(=O)c4ccc(Cl)cc4)ccc3[nH]2)c1	2%	-2%	50µM*	9%	?
COc1ccc(-c2noc(-c3cccn3CC(=O)Nc3cc(C)ccc3C)n2)cc1F	nt	nt	nt	nt	1%
Cc1cc(=O)n2cccc(O)c2n1	6%	4%	nt	56µM*	-11%
